Structures are written as SMILES.

The assay deals with Plasmodium falciparum. As to the kind of experiment: GSK_TCMDC: Inhibition of Plasmodium falciparum 3D7 in whole red blood cells, using parasite LDH activity as an index of growth. Test compounds present at 2uM. It is filed as functional.
Usually Inhibition stands for the percentage by which the read-out fell short of the control. A high value points to a response far below the control. `NC(=O)c1cc2nc(Nc3ccc(F)cc3)nc(Nc3ccc(S(N)(=O)=O)cc3)c2[nH]1.O=CO` registered an Inhibition of 100%.

Regarding `Cc1cccc(CNc2nc(C)cc(N[C@@H](CC(C)C)C(=O)NCCOc3ccccc3)n2)c1.O=C(O)C(F)(F)F`, the Inhibition is 93%. Under `Cc1cccc2nc(-c3cccc(-c4cccc(NC(=O)c5cncn5C)c4)c3)[nH]c12` stands 100%; under `CC(C)[C@H](NC(=O)c1ccc(O)c(-c2ccc(Cl)c(Cl)c2)c1)C(=O)NCCN1CCCCC1`, 99%; under `COc1cc(C=CC(=O)N2CCC(CCN3CCC(c4c[nH]c5ccccc45)CC3)CC2)cc(OC)c1`, 92%.

Regarding `Nc1cccc(CNCc2cccc(-c3ccc(-c4nc5ccccc5[nH]4)s3)c2)c1.O=C(O)C(F)(F)F`, the Inhibition is listed as 100%. `COc1ccc(Nc2ncc3c(-c4cccc(NC(=O)c5ccccc5)c4)c[nH]c3n2)cc1OC` displayed an Inhibition of 100%. With `O=[N+]([O-])c1ccccc1/C=N/Nc1ccnc2cc(Cl)ccc12` the figure was 100%; with `COc1ccc2c(c1)CC(CNC[C@H](O)c1cccc(Cl)c1)CC2` (stereo not given in full), 94%; with `COc1ccc(C=NNc2ccnc3cc(F)c(C)cc23)c2ccccc12`, 100%. Under `COc1ccc(-c2ccccc2CNC2Cc3ccccc3C2)cc1S(=O)(=O)NCCN1CCCC1.O=C(O)C(F)(F)F` stands 96%.

The molecule `Cc1[nH]c2ccccc2c1C1CCN(CCCCNC(=O)c2ccc(-c3ccc(C#N)cc3)cc2)CC1` came in with an Inhibition of 100%. With `CC(C)CSc1cc(C(=O)Nc2cc(Cl)ccc2O)ccn1` the figure was 100%; with `CSc1sc(NC(=O)Nc2cccc(C(F)(F)F)c2)cc1C#N`, 99%. In turn, `O=C(Nc1ccc(-c2ccc(-c3nc4ccccc4[nH]3)s2)cc1)Nc1ccc(Cl)c(Cl)c1` yielded an Inhibition of 100%. In the case of `O=C(O)C(F)(F)F.c1cc(-c2ccc(CNCc3ccc(-c4csnn4)cc3)cc2)cc(-c2nc3ccccc3[nH]2)c1`, the Inhibition came to 100%.

Consider `CC(C)[C@H](NC(=O)c1ccc(O)c(-c2ccc(Cl)c(Cl)c2)c1)C(=O)NCCN1CCOCC1`, for which the Inhibition is 95%. With `COc1ccc(-c2cccc(NC(=O)c3ccc(C#N)cc3)c2)cc1CN(C)CCN(C)C.O=C(O)C(F)(F)F` the figure was 90%; with `CC(C)(C)c1ccc(-c2ccccc2CNC(=O)c2cccc(O)c2)cc1`, 99%; with `O=C(Nc1ccc(F)c(F)c1)c1ccc(CN2CCCN(Cc3cccc(O)c3)CC2)cc1.O=C(O)C(F)(F)F`, 92%. Under `CNC(=O)NC1=NC(C)(C)N(OCCCOc2cc(Cl)c(Cl)cc2Cl)C(N)=N1` stands 97%; under `N=c1c(C(=O)NCc2ccccc2)cc2c(=O)n3ccccc3nc2n1CCc1ccccc1`, 99%. In turn, `NCC1CCCN1Cc1ccc(-c2ccc(-c3nc4cc(F)ccc4[nH]3)cc2)cc1.O=C(O)C(F)(F)F` (stereo not given) yielded an Inhibition of 100%. Under `CCCNCc1ccc(-c2ccc(CN(C(=O)c3nn(-c4ccccc4)nc3C)C3CCOCC3)cc2)nc1.O=C(O)C(F)(F)F` stands 98%; under `Cc1cc(Oc2ccc(-n3ccnc3)cc2)nc(N2CCN(CCCN3CCCC3)CC2)n1.O=C(O)C(F)(F)F`, 90%. With `Cc1ccc(N(CCC(=N)N)Cc2ccccc2)cc1.Cl` the figure was 96%. For the molecule `Cl.Cn1cc(Br)c(-c2cccc(Nc3ccnc4cc(-c5nccs5)ccc34)c2)n1`, the Inhibition is 91%. Molecule `CN1CCN(Cc2ccc(-c3ccc4ncnc(Nc5ccc(OCc6ccccc6)cc5)c4c3)o2)CC1` gave an Inhibition of 97%. Under `CCCN(C(=O)c1ccccc1C)c1nnc(-c2cccc(C)c2)s1` stands 91%.

As for `O=C(NCCCCN1CCN(c2cccc3c2CCCC3)CC1)c1ccc(NC(=O)c2ccc(Cl)cc2)cc1`, the Inhibition worked out at 100%. With `OC1=C2C(=Nc3ccccc3SC2c2cccs2)c2ccccc21` (stereo not given) the figure was 96%; with `CC(C)(C)CNc1noc(-c2sccc2Br)n1`, 82%. With `Br.Cc1cccc(OCCCCON2C(=N)N=C(N)NC2(C)C)c1C` the figure was 97%; with `Cc1cccc(C(=O)NCCCN2CCC(NC(=O)/C=C/c3ccc(Cl)c(Cl)c3)CC2)c1.O=C(O)C(F)(F)F`, 98%; with `O=C(NCCCN(Cc1ccc(F)cc1)c1ccccn1)C(c1cc2ccccc2o1)N1CCN(C(c2ccccc2)c2ccccc2)CC1` (stereo not given), 97%. With `CN(CCO)Cc1cccc(-c2ccc(NC(=O)c3cccc(C#N)c3)cc2)c1.O=C(O)C(F)(F)F` the figure was 97%. In the case of `Cl.O=C(NCCCCN1CCC(c2ccc3c(c2OC(=O)c2ccc(NC(=O)c4ccc(Cl)cc4)cc2)CCCC3)CC1)c1ccc(NC(=O)c2ccc(Cl)cc2)cc1`, the Inhibition amounted to 100%. With `COc1ccc2ccccc2c1CCCCN1CCN(CC(c2ccc(F)cc2)N2CCN(C3CCCC3)CC2)CC1.O=C(O)C(F)(F)F` (stereo not given) the figure was 88%; with `COc1ccc(OCCn2cc(C(=O)c3ccco3)c3ccccc32)cc1`, 98%; with `c1ccc2[nH]c(Nc3ccc(Nc4nc5ccccc5[nH]4)cc3)nc2c1`, 98%.

The values above are taken from ChEMBL document CHEMBL1157539, “Thousands of chemical starting points for antimalarial lead identification” (Nature, 2010).
